# From paper PMC5540273 (PLoS ONE, 2017)
# System: ACVR1B
# Settings: concentration: 1 μM, replicates: in singlicate; n = 1
# 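Further: KINOMEscan kinase panel screen.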
row,SMILES,%Inh [%]
1,Cc1cccc(-c2cc(-c3c[nH]nc3-c3ccccn3)ccn2)c1 [GW679395],0
2,Cc1ccc(Oc2ccc(Nc3ncnc4cc[nH]c34)cc2C)cn1,27
3,O=C1NC(=O)C(c2ccccc2)=C1Nc1cccc(O)c1 [SB-390534],0
4,CCS(=O)(=O)c1ccc(OC)c(Nc2ncc(-c3ccc(F)cc3)o2)c1.Cl [GW591947],0
5,Cl.c1ccc(Cn2cnc3cc(Nc4ncnc5ccccc45)ccc32)cc1 [GW272142],0
6,CN(C)c1cc(-c2ccc3c(N)n[nH]c3c2)nc(N)n1 [GSK2219329],0
7,Cc1nn2c(=O)cc(N3CCOCC3)nc2n1Cc1cccc(Cl)c1Cl [GSK2342769],0
8,Nc1nc(-c2ccccc2F)c(-c2ccnc3ccccc23)s1 [GW560459],0
9,COc1ccc(-n2cnc3c(N)ncnc32)cc1 [SKF-97236],21
10,COc1cccc(C2=C(Nc3cccc(C(=O)O)c3)C(=O)NC2=O)c1 [SB-390770],18
11,COc1cc2nccc(Nc3cccc(Oc4ccccc4)c3)c2cc1OC.Cl [GW284543],12
12,CCCC(=O)Nc1n[nH]c2ncc(-c3cccc4ccccc34)cc12 [SB-642057],0
13,CCc1nc(-c2cccc(C)c2)c(-c2ccncc2)s1,20
14,O=C(Nc1ccc2c(c1)OCO2)NC1CCN(c2ccnc(NCc3ccc(F)cc3)n2)CC1 [GSK1379859],0
15,Cc1ccc(-c2ccc3c(ccc4sc5c(c43)NC[C@@H](C)N=C5N(C)C)n2)cn1,0
16,Cc1nc(N(C)[C@H]2CN(C(=O)CC#N)CC[C@H]2C)c2cc[nH]c2n1,8
17,O=C(Nc1n[nH]c2nc(-c3ccccc3)c(Cl)cc12)C1CC1 [SB-734909],7
18,COc1cccc(C2=C(N(C)c3ccccc3)C(=O)NC2=O)c1 [SB-334865],0

row,SMILES,%Inh [%]
1,COc1ccc(-c2coc3ccc(-c4nnc(SCc5cccc(C#N)c5)o4)cc23)cc1,6
2,O=C(NCCNc1ccnc(Nc2ccc(F)cc2)n1)Nc1ccc2c(c1)OCO2 [GSK1379882],0
3,CCS(=O)c1ccc(-c2coc3ccc(-c4nnc(C)o4)cc23)cc1 (stereo not drawn),0
4,Cc1cccc(-c2nc(Nc3ccc4c(cnn4C)c3)c3ccccc3n2)n1 [GW876731],64
5,CCn1c(-c2nonc2N)nc2ccccc21 [SB-693162/GW549034],1
6,CCC(=O)c1c(-c2ccccc2)c2cc(Cl)ccc2c(=O)n1Cc1cc(S(C)(=O)=O)n(CC(F)F)n1,0
7,COc1cc2ncn(-c3cc(OCc4ccncc4Br)c(C(N)=O)s3)c2cc1OC [GW854278],9
8,COC(=O)c1c(-c2ccccc2)c2cc(C)ccc2c(=O)n1Cc1ccccc1,0
9,Cc1nnc(-c2ccc3ncn(-c4ccc(S(C)=O)cc4)c3c2)o1 (stereo not drawn),15
10,COC(=O)c1c(-c2ccccc2)c2cc(Br)ccc2c(=O)n1Cc1ccc(S(C)(=O)=O)cc1,0
11,CCC(=O)c1c(-c2ccccc2)c2cc(Cl)ccc2c(=O)n1Cc1cc(S(C)(=O)=O)n(CC(N)=O)n1,0
12,COc1cc(Nc2ccnc3ccc(C(F)(F)F)cc23)cc(OC)c1OC [GW577382],0
13,Cc1ccccc1COc1cc(-n2cnc3cc(Cl)ccc32)sc1C(N)=O [GW813349],0
14,Nc1n[nH]c2ncc(-c3ccccc3)cc12 [SB-517081],0
15,CC(C)(C)c1ccc(C(=O)Nc2cn3cc(-c4ccccc4)ccc3n2)cc1,0
16,FC(F)(F)c1ccc(-c2ncn(CCCN3CCOCC3)c2-c2ccncc2)cc1 [SB-217780],10
17,O=C(Nc1n[nH]c2nc(-c3ccccc3)c(Br)cc12)C1CC1 [SB-708998],0
18,COC(=O)c1c(-c2ccccc2)c2cc(Br)ccc2c(=O)n1Cc1ccc(NC(=O)CCC(=O)O)cc1,0

# System: ACVR1
# Settings: concentration: 1 μM, replicates: in singlicate; n = 1
row,SMILES,%Inh [%]
1,Cc1cccc(-c2cc(-c3c[nH]nc3-c3ccccn3)ccn2)c1 [GW679395],0
2,Cc1ccc(Oc2ccc(Nc3ncnc4cc[nH]c34)cc2C)cn1,2
3,O=C1NC(=O)C(c2ccccc2)=C1Nc1cccc(O)c1 [SB-390534],22
4,CCS(=O)(=O)c1ccc(OC)c(Nc2ncc(-c3ccc(F)cc3)o2)c1.Cl [GW591947],0
5,Cl.c1ccc(Cn2cnc3cc(Nc4ncnc5ccccc45)ccc32)cc1 [GW272142],17
6,CN(C)c1cc(-c2ccc3c(N)n[nH]c3c2)nc(N)n1 [GSK2219329],0
7,Cc1nn2c(=O)cc(N3CCOCC3)nc2n1Cc1cccc(Cl)c1Cl [GSK2342769],12
8,Nc1nc(-c2ccccc2F)c(-c2ccnc3ccccc23)s1 [GW560459],6
9,COc1ccc(-n2cnc3c(N)ncnc32)cc1 [SKF-97236],7
10,COc1cccc(C2=C(Nc3cccc(C(=O)O)c3)C(=O)NC2=O)c1 [SB-390770],15
11,COc1cc2nccc(Nc3cccc(Oc4ccccc4)c3)c2cc1OC.Cl [GW284543],0
12,CCCC(=O)Nc1n[nH]c2ncc(-c3cccc4ccccc34)cc12 [SB-642057],26
13,CCc1nc(-c2cccc(C)c2)c(-c2ccncc2)s1,3
14,O=C(Nc1ccc2c(c1)OCO2)NC1CCN(c2ccnc(NCc3ccc(F)cc3)n2)CC1 [GSK1379859],0
15,Cc1ccc(-c2ccc3c(ccc4sc5c(c43)NC[C@@H](C)N=C5N(C)C)n2)cn1,0
16,Cc1nc(N(C)[C@H]2CN(C(=O)CC#N)CC[C@H]2C)c2cc[nH]c2n1,8
17,O=C(Nc1n[nH]c2nc(-c3ccccc3)c(Cl)cc12)C1CC1 [SB-734909],0
18,COc1cccc(C2=C(N(C)c3ccccc3)C(=O)NC2=O)c1 [SB-334865],28

row,SMILES,%Inh [%]
1,COc1ccc(-c2coc3ccc(-c4nnc(SCc5cccc(C#N)c5)o4)cc23)cc1,6
2,O=C(NCCNc1ccnc(Nc2ccc(F)cc2)n1)Nc1ccc2c(c1)OCO2 [GSK1379882],0
3,CCS(=O)c1ccc(-c2coc3ccc(-c4nnc(C)o4)cc23)cc1 (stereo not drawn),5
4,Cc1cccc(-c2nc(Nc3ccc4c(cnn4C)c3)c3ccccc3n2)n1 [GW876731],0
5,CCn1c(-c2nonc2N)nc2ccccc21 [SB-693162/GW549034],0
6,CCC(=O)c1c(-c2ccccc2)c2cc(Cl)ccc2c(=O)n1Cc1cc(S(C)(=O)=O)n(CC(F)F)n1,0
7,COc1cc2ncn(-c3cc(OCc4ccncc4Br)c(C(N)=O)s3)c2cc1OC [GW854278],5
8,COC(=O)c1c(-c2ccccc2)c2cc(C)ccc2c(=O)n1Cc1ccccc1,0
9,Cc1nnc(-c2ccc3ncn(-c4ccc(S(C)=O)cc4)c3c2)o1 (stereo not drawn),0
10,COC(=O)c1c(-c2ccccc2)c2cc(Br)ccc2c(=O)n1Cc1ccc(S(C)(=O)=O)cc1,15
11,CCC(=O)c1c(-c2ccccc2)c2cc(Cl)ccc2c(=O)n1Cc1cc(S(C)(=O)=O)n(CC(N)=O)n1,0
12,COc1cc(Nc2ccnc3ccc(C(F)(F)F)cc23)cc(OC)c1OC [GW577382],67
13,Cc1ccccc1COc1cc(-n2cnc3cc(Cl)ccc32)sc1C(N)=O [GW813349],0
14,Nc1n[nH]c2ncc(-c3ccccc3)cc12 [SB-517081],8
15,CC(C)(C)c1ccc(C(=O)Nc2cn3cc(-c4ccccc4)ccc3n2)cc1,5
16,FC(F)(F)c1ccc(-c2ncn(CCCN3CCOCC3)c2-c2ccncc2)cc1 [SB-217780],0
17,O=C(Nc1n[nH]c2nc(-c3ccccc3)c(Br)cc12)C1CC1 [SB-708998],21
18,COC(=O)c1c(-c2ccccc2)c2cc(Br)ccc2c(=O)n1Cc1ccc(NC(=O)CCC(=O)O)cc1,0
